# Reference: PubChem BioAssay (EPA / NIEHS)
# Calls of active or inactive are those of the source. Rule for the calls: active = hit-call score of the fitted dose curve at least 0.9, where 1 is the maximum; inactive = score below 0.9.
# Tests used:
# Conditions in all cases: mRNA level, 48 h; actives raise or lower the signal
# [1] = read-out: Apolipoprotein A-V (APOA5) gene, APOA5 (gene 116519); assay: LTEA_HepaRG_APOA5: Life Technologies and Expression Analysis (LTEA) Assay for Apolipoprotein A-V (APOA5) gene using HepaRG (AID 2283474)
# Method in brief: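 Differentiated HepaRG cells in serum-free induction medium, exposed 48 h in duplicate to eight half-log concentrations topping at 100 uM (0.5% DMSO). APOA5 mRNA by Fluidigm TaqMan qRT-PCR, normalized to ACTB, GAPDH and POLR2A; bidirectional fit versus DMSO.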
# [2] = read-out: Bcl-2 (BID) gene, BID (gene 637); assay: LTEA_HepaRG_BID: Life Technologies and Expression Analysis (LTEA) Assay for Bcl-2 (BID) gene using HepaRG (AID 2283476)
# Method in brief: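 Gain or loss of BID expression is fitted relative to 0.5% DMSO vehicle. Human HepaRG liver cells received a 48 h chemical exposure over an eight-point concentration range.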
# [3] = read-out: Caspase-3 (Homo sapiens) (UniProt P42574); assay: LTEA_HepaRG_CASP3: Life Technologies and Expression Analysis (LTEA) Assay for cysteine-aspartic acid protease (CASP3) using HepaRG (AID 2283477)
# Method in brief: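 Differentiated HepaRG cells, plated 48 h, were treated in duplicate in serum-free induction medium for 48 h with eight half-log concentrations up to 100 uM in 0.5% DMSO. CASP3 mRNA measured by qRT-PCR, normalized to ACTB, GAPDH, POLR2A.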
# [4] = read-out: Cytochrome P450 (CYP24A1), CYP24A1 (gene 1591); assay: LTEA_HepaRG_CYP24A1: Life Technologies and Expression Analysis (LTEA) Assay for Cytochrome P450 (CYP24A1) using HepaRG (AID 2283478)
# Method in brief: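 HepaRG cells plated 48 h, then exposed in duplicate in serum-free induction medium for 48 h to 8-point half-log series from 100 uM in 0.5% DMSO. CYP24A1 mRNA by Fluidigm qRT-PCR, normalized to ACTB, GAPDH, POLR2A; bidirectional fit versus DMSO.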
# [5] = read-out: Cytochrome P450 (CYP1A2), CYP1A2 (gene 1544); assay: LTEA_HepaRG_CYP1A2: Life Technologies and Expression Analysis (LTEA) Assay for Cytochrome P450 (CYP1A2) using HepaRG (AID 2283479)
# Method in brief: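 Differentiated human HepaRG cells in serum-free induction medium exposed 48 hours in duplicate to 8 half-log concentrations from 100 uM, 0.5% DMSO. CYP1A2 mRNA quantified by qRT-PCR, normalized to ACTB, GAPDH and POLR2A; bidirectional fitting versus DMSO.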
# [6] = read-out: cysteine-aspartic acid protease (CASP8), CASP8 (gene 841); assay: LTEA_HepaRG_CASP8: Life Technologies and Expression Analysis (LTEA) Assay for cysteine-aspartic acid protease (CASP8) using HepaRG (AID 2283480)
# Method in brief: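 HepaRG, 48 h exposure, duplicate wells; 8 conc, half-log from 100 uM, 0.5% DMSO. Serum-free induction medium. CASP8 mRNA by TaqMan qRT-PCR, norm. ACTB/GAPDH/POLR2A; gain/loss fitted vs DMSO.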
# [7] = read-out: Cytochrome P450 (CYP2B6), CYP2B6 (gene 1555); assay: LTEA_HepaRG_CYP2B6: Life Technologies and Expression Analysis (LTEA) Assay for Cytochrome P450 (CYP2B6) using HepaRG (AID 2283481)
# Method in brief: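 Differentiated human HepaRG cells in serum-free induction medium, dosed in duplicate for 48 h over 8 half-log concentrations topping at 100 uM (0.5% DMSO). CYP2B6 mRNA measured by TaqMan qRT-PCR, normalized to ACTB, GAPDH, POLR2A; bidirectional fit versus DMSO.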
# [8] = read-out: CYP2C8 (gene 1558); assay: LTEA_HepaRG_CYP2C8: Life Technologies and Expression Analysis (LTEA) Assay for CYP2C8 using HepaRG (AID 2283483)
# Method in brief: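 CYP2C8 mRNA induction or loss, by qRT-PCR normalized to ACTB/GAPDH/POLR2A, is read in HepaRG cells after 48 h treatment. Concentrations run from 100 uM down in half-log dilutions, with 0.5% DMSO as vehicle and baseline.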
# [9] = read-out: Cytochrome P450 2C19 (Homo sapiens) (UniProt P33261); assay: LTEA_HepaRG_CYP2C19: Life Technologies and Expression Analysis (LTEA) Assay for CYP2C19 using HepaRG (AID 2283482)
# Method in brief: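 Differentiated HepaRG cells in serum-free induction medium exposed 48 h in duplicate, 8 concentrations from 100 uM by half-log steps in 0.5% DMSO. CYP2C19 mRNA measured by TaqMan qRT-PCR, normalized to ACTB, GAPDH, POLR2A. Bidirectional fit versus DMSO.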
# Sequence of Caspase-3 (Homo sapiens) (P42574 whole entry, looked up): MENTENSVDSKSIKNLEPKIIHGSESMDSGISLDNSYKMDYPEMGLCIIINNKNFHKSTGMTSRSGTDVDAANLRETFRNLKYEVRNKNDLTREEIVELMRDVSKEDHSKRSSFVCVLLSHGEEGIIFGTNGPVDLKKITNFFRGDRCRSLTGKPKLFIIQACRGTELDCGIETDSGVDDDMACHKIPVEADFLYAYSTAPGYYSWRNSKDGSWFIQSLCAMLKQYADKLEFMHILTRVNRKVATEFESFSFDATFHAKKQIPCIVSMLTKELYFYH
# Sequence of Cytochrome P450 2C19 (Homo sapiens) (P33261 whole entry, looked up): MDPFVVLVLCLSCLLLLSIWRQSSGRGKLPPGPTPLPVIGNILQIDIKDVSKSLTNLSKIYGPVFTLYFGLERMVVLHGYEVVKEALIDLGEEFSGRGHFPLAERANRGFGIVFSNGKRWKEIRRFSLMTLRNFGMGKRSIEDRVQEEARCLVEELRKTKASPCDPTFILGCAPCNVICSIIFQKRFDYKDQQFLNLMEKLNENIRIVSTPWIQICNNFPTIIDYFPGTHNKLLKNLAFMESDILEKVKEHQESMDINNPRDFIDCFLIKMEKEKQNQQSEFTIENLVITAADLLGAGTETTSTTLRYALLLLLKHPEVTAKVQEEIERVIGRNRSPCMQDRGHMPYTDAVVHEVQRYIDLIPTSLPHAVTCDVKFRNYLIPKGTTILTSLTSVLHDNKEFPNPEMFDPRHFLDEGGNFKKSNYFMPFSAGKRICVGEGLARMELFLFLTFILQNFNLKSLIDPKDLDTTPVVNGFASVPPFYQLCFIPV
structure (smiles),measurement,setting,value
O=C(O)c1[nH]n(-c2ccc(S(=O)(=O)O)cc2)c(=O)c1N=Nc1ccc(S(=O)(=O)O)cc1,outcome,[1],inactive
same,outcome,[2],inactive
same,outcome,[3],inactive
same,outcome,[4],inactive
same,AC50,[5],14.8 µM (active)
same,outcome,[6],inactive
same,outcome,[7],inactive
same,outcome,[8],inactive
NC=O,outcome,[1],inactive
same,outcome,[2],inactive
same,outcome,[3],inactive
same,outcome,[4],inactive
same,outcome,[5],inactive
same,outcome,[6],inactive
same,outcome,[7],inactive
same,outcome,[8],inactive
CC(C)OC(=O)C(C)(C)Oc1ccc(C(=O)c2ccc(Cl)cc2)cc1,AC50,[1],0.0432 µM (active)
same,AC50,[2],0.0422 µM (active)
same,outcome,[3],inactive
same,outcome,[4],inactive
same,AC50,[5],28.1 µM (active)
same,outcome,[6],inactive
same,outcome,[8],inactive
COc1ccc(C(=O)Nc2nc3ccccc3c(NCc3ccccc3)c2C#N)cc1,outcome,[1],inactive
same,outcome,[2],inactive
same,outcome,[3],inactive
same,AC50,[4],0.00721 µM (active)
same,AC50,[5],3 µM (active)
same,outcome,[6],inactive
same,AC50,[8],16.7 µM (active)
CC(=O)O,outcome,[1],inactive
same,outcome,[2],inactive
same,outcome,[3],inactive
same,outcome,[4],inactive
same,outcome,[5],inactive
same,outcome,[6],inactive
same,outcome,[9],inactive
same,outcome,[8],inactive
CC(COCC(C)OC(=O)c1ccccc1)OC(=O)c1ccccc1 (centres undefined),outcome,[1],inactive
same,outcome,[2],inactive
same,outcome,[3],inactive
same,outcome,[4],inactive
same,outcome,[5],inactive
same,outcome,[6],inactive
same,outcome,[9],inactive
same,outcome,[8],inactive
Cc1occc(=O)c1O,outcome,[1],inactive
same,outcome,[2],inactive
same,outcome,[3],inactive
same,outcome,[4],inactive
same,outcome,[5],inactive
same,outcome,[6],inactive
same,outcome,[8],inactive
CCC(C)N(C)C(=O)c1cc2ccccc2c(-c2ccccc2Cl)n1 (centres undefined),outcome,[1],inactive
same,outcome,[2],inactive
same,outcome,[3],inactive
same,outcome,[4],inactive
same,AC50,[5],50.5 µM (active)
same,outcome,[6],inactive
same,AC50,[8],1.77 µM (active)
CCCCCCCCCCCCCCOS(=O)(=O)O,outcome,[1],inactive
same,outcome,[2],inactive
same,outcome,[3],inactive
same,outcome,[4],inactive
same,outcome,[5],inactive
same,outcome,[6],inactive
same,AC50,[7],85.6 µM (active)
same,AC50,[8],12.6 µM (active)
CCCCC(CC)COP(=O)(OCC(CC)CCCC)OCC(CC)CCCC (centres undefined),outcome,[1],inactive
same,outcome,[2],inactive
same,outcome,[3],inactive
same,outcome,[4],inactive
same,AC50,[5],24.6 µM (active)
same,outcome,[6],inactive
same,AC50,[9],7.79 µM (active)
same,outcome,[8],inactive
NC(=Nc1ccccc1)Nc1ccccc1,outcome,[1],inactive
same,outcome,[2],inactive
same,outcome,[3],inactive
same,outcome,[4],inactive
same,AC50,[5],50 µM (active)
same,outcome,[6],inactive
same,outcome,[8],inactive
Cc1cc(Cc2ccc(N)c(C)c2)ccc1N,outcome,[1],inactive
same,outcome,[2],inactive
same,outcome,[3],inactive
same,outcome,[4],inactive
same,AC50,[5],50 µM (active)
same,outcome,[6],inactive
same,outcome,[8],inactive
O=C(N[C@@H](c1ccccc1)[C@@H]1CCCCN1)c1cccc(C(F)(F)F)c1Cl,outcome,[1],inactive
same,outcome,[2],inactive
same,AC50,[3],50 µM (active)
same,outcome,[4],inactive
same,outcome,[5],inactive
same,AC50,[6],82.8 µM (active)
same,AC50,[9],78.8 µM (active)
same,outcome,[8],inactive
CN(C)CCCN(C)CCCN(C)C,outcome,[1],inactive
same,outcome,[2],inactive
same,outcome,[3],inactive
same,outcome,[4],inactive
same,outcome,[5],inactive
same,outcome,[6],inactive
same,outcome,[8],inactive
CC(=O)OCC(COC(C)=O)OC(C)=O,outcome,[1],inactive
same,outcome,[2],inactive
same,outcome,[3],inactive
same,outcome,[4],inactive
same,outcome,[5],inactive
same,outcome,[6],inactive
same,outcome,[8],inactive
O=C1OC(c2ccc(O)cc2)(c2ccc(O)cc2)c2ccccc21,outcome,[1],inactive
same,outcome,[2],inactive
same,outcome,[3],inactive
same,outcome,[4],inactive
same,AC50,[5],72.4 µM (active)
same,outcome,[6],inactive
same,AC50,[9],76.9 µM (active)
same,AC50,[8],78.7 µM (active)
CCCCc1nc2cccnc2n1Cc1ccc(-c2ccccc2-c2nnn[nH]2)cc1,outcome,[1],inactive
same,outcome,[2],inactive
same,outcome,[3],inactive
same,outcome,[4],inactive
same,outcome,[5],inactive
same,outcome,[6],inactive
same,outcome,[8],inactive
O=C1c2c(O)cccc2Cc2cccc(O)c21,outcome,[1],inactive
same,outcome,[2],inactive
same,outcome,[3],inactive
same,outcome,[4],inactive
same,AC50,[5],18.2 µM (active)
same,outcome,[6],inactive
same,outcome,[7],inactive
same,outcome,[8],inactive
CCCCCCCC(=O)OC,outcome,[1],inactive
same,outcome,[2],inactive
same,outcome,[3],inactive
same,outcome,[4],inactive
same,outcome,[5],inactive
same,outcome,[6],inactive
same,AC50,[8],12 µM (active)
NC1CCCCC1,outcome,[1],inactive
same,outcome,[2],inactive
same,outcome,[3],inactive
same,outcome,[4],inactive
same,outcome,[5],inactive
same,outcome,[6],inactive
same,outcome,[7],inactive
same,outcome,[8],inactive
Cc1cn([C@H]2C=C[C@@H](CO)O2)c(=O)[nH]c1=O,outcome,[1],inactive
same,outcome,[2],inactive
same,outcome,[3],inactive
same,outcome,[4],inactive
same,outcome,[5],inactive
same,outcome,[6],inactive
same,outcome,[9],inactive
same,outcome,[8],inactive
CC(C)(O)c1ccc(CNC(=O)c2cccnc2Oc2ccc(F)cc2)cc1,outcome,[1],inactive
same,outcome,[2],inactive
same,outcome,[3],inactive
same,outcome,[4],inactive
same,outcome,[5],inactive
same,outcome,[6],inactive
same,outcome,[8],inactive
CC(=O)[C@@]1(O)CC[C@H]2[C@@H]3CCC4=CC(=O)CC[C@]4(C)[C@H]3CC[C@@]21C,outcome,[1],inactive
same,outcome,[2],inactive
same,outcome,[3],inactive
same,outcome,[6],inactive
O=NO,outcome,[1],inactive
same,outcome,[2],inactive
same,outcome,[3],inactive
same,outcome,[4],inactive
same,outcome,[5],inactive
same,outcome,[6],inactive
same,outcome,[7],inactive
same,outcome,[8],inactive
CC(N)=O,outcome,[1],inactive
same,AC50,[2],0.321 µM (active)
same,outcome,[3],inactive
same,outcome,[4],inactive
same,outcome,[5],inactive
same,outcome,[6],inactive
same,outcome,[8],inactive
